# Source: PubChem BioAssay
# This is one part of a sample in which hits are shown more often than they occur.
# IDE exosite inh: insulin-degrading enzyme (human) exo-site inhibition; P14735; hit rate 6.3% among 17,000; z-score at 20 µM; purified IDE, FL-6b probe fluorescence polarization; stronger effect = lower value;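 active means z-score of -3 or lower, meaning strong loss of probe binding signal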;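 further: His-tagged human IDE residues 42-1019 made in E. coli with 30 nM FL-6b probe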
# Target sequence (P14735 42-1019 limits assumed): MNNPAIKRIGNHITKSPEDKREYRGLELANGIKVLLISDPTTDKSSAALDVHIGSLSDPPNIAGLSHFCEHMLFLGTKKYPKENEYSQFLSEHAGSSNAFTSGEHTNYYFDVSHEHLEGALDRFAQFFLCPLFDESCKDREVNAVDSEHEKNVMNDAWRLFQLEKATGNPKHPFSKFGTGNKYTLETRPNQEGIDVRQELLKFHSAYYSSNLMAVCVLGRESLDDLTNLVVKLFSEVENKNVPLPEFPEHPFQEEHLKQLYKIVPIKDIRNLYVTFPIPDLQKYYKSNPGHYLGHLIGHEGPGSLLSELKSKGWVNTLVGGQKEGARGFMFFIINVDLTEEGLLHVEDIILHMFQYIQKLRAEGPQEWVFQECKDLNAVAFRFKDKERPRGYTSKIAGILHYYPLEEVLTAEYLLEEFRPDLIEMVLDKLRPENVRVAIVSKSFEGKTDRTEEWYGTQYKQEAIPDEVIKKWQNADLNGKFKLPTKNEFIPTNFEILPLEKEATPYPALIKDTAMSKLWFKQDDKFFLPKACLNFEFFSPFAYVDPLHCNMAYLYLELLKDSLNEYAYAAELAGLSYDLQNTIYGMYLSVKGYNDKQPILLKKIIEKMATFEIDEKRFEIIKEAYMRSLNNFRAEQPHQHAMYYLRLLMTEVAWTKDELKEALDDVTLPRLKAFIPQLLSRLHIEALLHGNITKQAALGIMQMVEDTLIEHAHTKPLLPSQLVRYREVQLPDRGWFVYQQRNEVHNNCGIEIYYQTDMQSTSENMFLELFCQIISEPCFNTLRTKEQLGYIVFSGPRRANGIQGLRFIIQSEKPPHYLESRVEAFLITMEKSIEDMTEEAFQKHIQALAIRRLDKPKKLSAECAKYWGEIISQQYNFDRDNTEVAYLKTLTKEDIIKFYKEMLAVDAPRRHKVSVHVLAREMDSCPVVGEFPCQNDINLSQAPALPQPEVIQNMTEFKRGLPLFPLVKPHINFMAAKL
# An asterisk follows results filed as active; ! = not active in a repeat.
SMILES,IDE exosite inh
CCC(=O)N1CCCCN2[C@H](CO)[C@@H](c3ccc(C#Cc4cccnc4)cc3)[C@@H]2C1,-5.2*
O=C(NC1CCCC1)N1CCCCN2[C@H](CO)[C@@H](c3ccc(/C=C/c4ccccc4)cc3)[C@@H]2C1,-2.8
CS(=O)(=O)N1Cc2cc(C(=O)O)nc(-c3cccc(-c4ccccc4F)c3)c2[C@@H]1CCO,1.9
O=C(Nc1ccc(F)cc1)N1CCCCN2[C@H](C1)[C@@H](c1ccc(C#Cc3ccccc3)cc1)[C@@H]2CO,-0.6
OC[C@@H]1[C@H](c2ccc(/C=C/c3ccccc3)cc2)[C@H]2CN(Cc3cccnc3)CCCCN12,-5.4*
CCC(=O)N1[C@H](CO)[C@H](c2ccccc2-c2cccc(C)c2)[C@@H]1C#N,1.7
CC(C)NC(=O)N1CC(=O)N2[C@H](C1)[C@@H](c1ccc(/C=C/c3ccccc3)cc1)[C@@H]2CO,-2.8
COc1ccccc1S(=O)(=O)N(C)C[C@H]1OCc2ccccc2-c2ccccc2C(=O)N([C@H](C)CO)C[C@@H]1C,-0.15
Cc1cccc(-c2ccc([C@H]3[C@@H](CO)N4CCCCN(C(=O)c5cccnc5)C[C@H]34)cc2)c1,-17*
CC(C)NC(=O)N1CCCCN2[C@H](CO)[C@H](c3ccc(C4=CCCC4)cc3)[C@@H]2C1,2.9
CCCNC(=O)N1CC2(CCN(Cc3nccs3)CC2)c2c([nH]c3cc(OC)ccc23)[C@H]1CO,-0.59
COc1cccc(-c2ccc([C@@H]3[C@@H](CO)N4C(=O)CN(C(=O)c5cccnc5)C[C@H]34)cc2)c1,-1.3
O=C(C[C@@H]1C[C@@H]2c3cc(NC(=O)CC4CC4)ccc3O[C@@H]2[C@@H](CO)O1)NCC1CC1,0.84
Cc1ccccc1S(=O)(=O)N1CC(=O)N2[C@H](C1)[C@H](c1ccc(C#CC3CC3)cc1)[C@@H]2CO,3.2
CC(C)NC(=O)N1CCCCN2[C@H](CO)[C@@H](c3ccc(C#C[C@@H](C)O)cc3)[C@@H]2C1,3.6
O=C(C1CCOCC1)N1CC(=O)N2[C@H](CO)[C@H](c3ccc(/C=C/c4ccccc4)cc3)[C@@H]2C1,-4.8*
CN1CCCCN2[C@H](C1)[C@@H](c1ccc(C#Cc3ccccc3F)cc1)[C@@H]2CO,-3.4*
COc1ccc(-c2ccc([C@@H]3[C@H]4CN(CC5CCOCC5)CCCCN4[C@H]3CO)cc2)cc1,0.21
N#C[C@H]1[C@@H](c2ccc(-c3ccncc3)cc2)[C@@H](CO)N1C(=O)C1CCCCC1,3.7
CN(C)C(=O)c1ccc(-c2ccc(C3[C@@H]4CN(C(=O)Cc5ccncc5)C[C@H]3N4)cc2)cc1 (stereo not given in full),3.6
O=C(c1ccc(F)cc1)N1CCCCN2[C@H](CO)[C@H](c3ccc(/C=C/c4ccccc4)cc3)[C@H]2C1,-1.6
CS(=O)(=O)N1[C@H](C#N)[C@@H](c2ccc(-c3ccccc3F)cc2)[C@@H]1CO,-3*
CC(=O)N(C)C[C@H]1[C@H](c2ccc(-c3cccc(C#N)c3)cc2)[C@@H](CO)N1C(C)=O,3.4
O=C(NC[C@H]1N[C@H](CO)[C@@H]1c1ccc(-c2ccccc2F)cc1)c1ccccc1,-10*
O=C(C1CCCCC1)N1CC(=O)N2[C@H](CO)[C@@H](c3ccc(C#CCc4ccccc4)cc3)[C@H]2C1,0.63
SMILES,IDE exosite inh
O=C(c1cnccn1)N1CC(=O)N2[C@@H](CO)[C@H](c3ccc(C4=CCCCC4)cc3)[C@@H]2C1,-1.6
COC(=O)C[C@H]1CC[C@H]2[C@@H](COC[C@H](O)CN2S(=O)(=O)c2cn(C)cn2)O1,1.5
O=C(c1ccccc1)N1CC(=O)N2[C@@H](CO)[C@H](c3ccc(/C=C/c4ccccc4)cc3)[C@@H]2C1,-3.4*
CN1C(=O)c2cc(NC(=O)C3CCOCC3)ccc2OC[C@H]2O[C@H](CC(=O)NCC3CCCCC3)CC[C@@H]21,0.71
Cc1ccc(-c2ccc([C@@H]3[C@H](CO)N4C(=O)CN(C(=O)Nc5ccc(F)cc5)C[C@@H]34)cc2)cc1,0.61
CCC(=O)N1[C@@H](CO)[C@@H](c2ccccc2)[C@@H]1CN(CC)C(=O)NC1CCCC1,1.2
O=C(C1CCCC1)N1CC(=O)N2[C@H](C1)[C@@H](c1ccc(C#CC3CCCC3)cc1)[C@@H]2CO,1.7
COCC#Cc1ccc([C@H]2[C@H]3CN(S(=O)(=O)c4ccccc4C)CCCCN3[C@H]2CO)cc1,5.4
C[C@@H]1CCCCO[C@@H](CN(C)C(=O)NC2CCCCC2)[C@H](C)CN([C@H](C)CO)C(=O)c2cc(N(C)C)ccc2O1,0.55
CN(C)CC(=O)N1CCCCN2[C@@H](CO)[C@H](c3ccc(/C=C/c4ccccc4)cc3)[C@@H]2C1,-6.5*
OC[C@@H]1[C@@H](c2ccc(-c3ccc(F)cc3)cc2)[C@@H]2CN(Cc3cccnc3)CCCCN12,1.2
CCC(=O)N1[C@H](CO)[C@H](c2ccc(-c3cccc(OC)c3)cc2)[C@H]1CNC(C)=O,1.2
